# Reference: PubChem BioAssay (NCI)
# About 83,000 compounds went through this panel and 20% of them were active in at least one assay; those are over-represented in the sample as a whole.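 Step 1: grow cells in 96-well plates. Step 2: add test compound at a single concentration. Step 3: incubate 48 h. Step 4: record percent growth.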 A number with no mark means an inactive call. Calls of active or inactive are those of the source. The calls were made as follows: active = growth percent below 10; inactive = the rest.
# Experiments:
# Assay in all cases: NCI-60 one-dose screen, 48 h (100 = growth as untreated, 0 = no growth, -100 = all killed)
# Conditions in all cases: 10 µM unless noted
# DU-145 prostate = tested on: DU-145 prostate
# K-562 leukemia = tested on: K-562 leukemia
# MALME-3M melanoma = tested on: MALME-3M melanoma
# MDA-MB-231 breast = tested on: MDA-MB-231 breast
# RXF 393 renal = tested on: RXF 393 renal
# SF-268 CNS = tested on: SF-268 CNS
# SF-295 CNS = tested on: SF-295 CNS
# SF-539 CNS = tested on: SF-539 CNS
# UACC-257 melanoma = tested on: UACC-257 melanoma
# M14 melanoma = tested on: M14 melanoma
SMILES,growth (DU-145 prostate) [%],growth (K-562 leukemia),growth (MALME-3M melanoma),growth (MDA-MB-231 breast),growth (RXF 393 renal),growth (SF-268 CNS),growth (SF-295 CNS),growth (SF-539 CNS),growth (UACC-257 melanoma),growth (M14 melanoma)
N#CC1=C(N)Oc2c(sc3c(Br)cccc23)C1c1ccc(Cl)cc1 (stereo not given),20,7.37% (active),50.4%,9.21% (active),-18% (active),20.2%,6.9% (active),-38.2% (active),64%,1.7% (active)
Fc1ccc(CNc2c3ccccc3nc3ccccc23)c(F)c1,50.9,22.5%,69.5%,44.4%,34.5%,68.6%,40.4%,32.4%,68.9%,55.3%
COc1ccc(-c2cc(-c3cc(OC)c(OC)c(OC)c3)c(C#N)c(=O)n2CCCCC(=O)NO)cc1,64.1,32.6%,33.1%,55.6%,53.1%,87.9%,78.7%,57.7%,71.7%,56.9%
CCCCNCCCCCNc1cc(OC)cc2cccnc12,120,76.8%,80.8%,87.3%,87.7%,95%,96.1%,92.8%,93.1%,97.1%
CCOC(=O)c1c(NC(=O)c2ccc(Cl)cc2)sc2c(CN(C)C)c(O)ccc12,82,8.81% (active),51.6%,56.4%,64.2%,78.5%,83.5%,56.7%,2.24% (active),-18.4% (active)
CCN(CC)Cc1cc(C=C2C(=O)NC(=S)NC2=O)cc(OC)c1O,111,117%,111%,103%,115%,101%,102%,101%,106%,108%
COC(=O)/C=C1/SC(=Nc2ccc(C(F)(F)F)cc2)N(CCc2c[nH]c3ccc(O)cc23)C1=O,12.7,19.9%,-13.8% (active),-13.9% (active),-50.9% (active),-5.68% (active),14.2%,-37.3% (active),9.58% (active),0.0712% (active)
Oc1c(I)cc(I)cc1CNCc1ccccn1,49.9,20.9%,42.5%,38.3%,70.2%,36.8%,25.7%,20.2%,15.4%,8.61% (active)
NC(N)=NCCCCCNc1noc(Cc2c[nH]c3cc(Br)ccc23)n1,92.8,86.4%,47.8%,69.4%,78.3%,33.3%,80.2%,71.8%,65.7%,73.6%
CCC1=C[C@@H]2C[C@]3(C(=O)OC)c4[nH]c5ccccc5c4CC[N@+](CC(=O)Nc4cc5c(cc4OC)N(C)[C@H]4[C@@](O)(C(=O)OC)[C@H](OC(C)=O)[C@]6(CC)C=CCN7CC[C@]54[C@@H]76)(C2)[C@H]13,117,106%,102%,98.2%,114%,105%,107%,106%,101%,97.7%
CC(=O)/C(=C\c1c(-c2ccccc2)[nH]c2ccccc12)S(C)(=O)=O,13.2,-25.7% (active),32.9%,32.3%,-5.08% (active),41.6%,3.77% (active),-34.8% (active),59.8%,3.01% (active)
COc1ccc(Nc2ncc(Br)c(NCCCNC(=O)C3CCCC3)n2)cc1,48.9,31.2%,58.5%,-27.7% (active),-20.9% (active),21.6%,39.4%,2.9% (active),96.5%,61.5%
N#CC1=C(N)Oc2c(c(=O)[nH]c3ccc(Cl)cc23)C12C(=O)c1ccccc1C2=O,106,126%,95%,90.3%,101%,92%,104%,92.3%,101%,97.8%
